Screening results: PubChem, National Center for Advancing Translational Sciences (NCATS)
This is one part of a sample in which hits are shown more often than they occur.
Pf Dd2 growth: qHTS Primary assay for Inhibitors of Plasmodium falciparum Dd2 growth in vitro. AID 1347417, 2020. Potency, µM (highest dose often 28.9 µM), without a hit: top-dose activity, negative = inhibition, usual class: inhibitors. 120,000 compounds, 4.3% hits. P. falciparum Dd2 growth, SYBR Green, 72 h; active means well fitted inhibition curve with a large enough effect;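 further: plate controls were DMSO vehicle for no effect and reference drug for full effect; nearly all actives have a fitted effect of over 65% in size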
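Infected erythrocytes (Dd2, 0.3% parasitemia, 2.5% hematocrit final) are added to compound in RPMI-1640/Albumax II medium, grown 72 h at 37C in low oxygen, then lysed with saponin/Triton-X containing SYBR Green and read by fluorescence.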
An asterisk follows results filed as active; [ ] = remark or other dose. Potency means the concentration at half of the fitted maximal effect.

Results for Cc1ccc(C(=O)N2CCC3(CC2)CCN(CCc2ccccc2)c2ccccc2O3)cc1 ?
Pf Dd2 growth: 11.2µM*

What do the screens show for `COc1ccc(-c2nc(C)nc3c2CCN(Cc2ccc(F)cc2)CC3)cc1`?
Pf Dd2 growth: inactive

Results for Cc1cccc(C(=O)Nc2c(C(=O)N3CCN(c4ccc(F)cc4)CC3)oc3ccccc23)c1 ?
Pf Dd2 growth: 12.6µM*

Results for CCCn1cnnc1CNC(=O)C1(Oc2ccc(Cl)cc2)CCNCC1 ?
Pf Dd2 growth: 6.9%

What do the screens show for `Cc1ccc(O)c(NC(=O)c2noc3c2CCCCC3)c1`?
Pf Dd2 growth: 4.47µM*

How did COc1ccc(NC(=O)Cn2c(=O)n(-c3ccc(F)cc3)c(=O)c3c2cc(C)n3C)c(OC)c1 do in these assays?
Pf Dd2 growth: -18.7%

Results for Cc1ccc(CNC(=O)c2ccc(Cn3c(SCc4ccc(F)cc4)nc4cccnc43)cc2)o1 ?
Pf Dd2 growth: 11.2µM*

Results for COc1ccc(F)c(CN2CCCC3(CCN(C(=O)c4cccc(C)n4)C3)C2)c1 (configuration not stated) ?
Pf Dd2 growth: -17.2%

Results for COc1ccccc1CN1Cc2cc(NC(=O)Cc3cccs3)ccc2OC(C)C1=O (configuration not stated) ?
Pf Dd2 growth: inactive

Results for CCn1ncc(CN(C)C(=O)c2c(C)oc3c2CN(Cc2ccc(OC)cc2)CC3)c1C ?
Pf Dd2 growth: 11.2µM*

How did O=C1c2c(nc(CNCc3cccc(Cl)c3)n2Cc2ccccc2)NCCN1Cc1ccccc1F do in these assays?
Pf Dd2 growth: inactive

Results for O=C(c1ccccc1)N1CC[C@H]2COC(=O)N2c2cc(F)ccc2C1 ?
Pf Dd2 growth: 17.8%[44.1 µM]

What do the screens show for `CCCNC(=O)NC[C@H]1O[C@@H]2C[C@@H](CC(=O)NCc3cnn(C)c3)O[C@@H]2[C@@H]1O`?
Pf Dd2 growth: -20.6%[44.1 µM]

How did CCc1cccc(NC(=O)c2ccc3c(c2)N(C)C2CCCCCN2C3=O)c1 (configuration not stated) do in these assays?
Pf Dd2 growth: -27.4%

What do the screens show for `O[C@]1(c2ccccc2)CCN(Cc2ccco2)C[C@H]1N1CCCC1`?
Pf Dd2 growth: 0.631µM*

What do the screens show for `N#Cc1ccccc1Cn1nnc2c(=O)[nH]c(C3CCCN(S(=O)(=O)c4ccc(F)cc4)C3)nc21` (configuration not stated)?
Pf Dd2 growth: inactive

What do the screens show for `COc1cccc(N2C(=O)NC(=NC3CCCCC3)C23CCN(Cc2cccn2C)CC3)c1`?
Pf Dd2 growth: -20.3%

What do the screens show for `CCCCCC(=O)Nc1nc2c(s1)C[C@@H]1[C@](C)(CO)[C@H](O)CC[C@@]1(C)[C@@H]2CC(=O)Nc1cccc(O)c1`?
Pf Dd2 growth: 12.6µM*

What do the screens show for `Cc1cnc(-c2ccncc2)n1C1CCN(C(=O)COc2ccc(F)cc2)CC1`?
Pf Dd2 growth: inactive

What do the screens show for `O=C(NC1CCCCC1)O[C@@H]1CO[C@H]2[C@@H]1OC[C@@H]2n1nnnc1Sc1ccccc1`?
Pf Dd2 growth: inactive

Results for O=C(Cn1cccc1-c1nc(-c2ccc3c(c2)OCO3)no1)Nc1ccc(Cl)cc1F ?
Pf Dd2 growth: -15.5%

How did O=C1CCCCN1CC(=O)N1CCCC(c2ccccc2)(c2ccccc2)C1 do in these assays?
Pf Dd2 growth: inactive

Results for N[C@H]1CN(C(=O)C2CCN(C(=O)c3ccccn3)CC2)C[C@@H]1C1CC1 ?
Pf Dd2 growth: -14.1%

Results for O=C(NC1CCCCC1)[C@@H]1C[C@@H](O)CN1C1CCN(C(=O)c2cccc3nccnc23)CC1 ?
Pf Dd2 growth: -9.6%

Results for COCCOC1CN(C2CCN(S(=O)(=O)c3ccccc3)CC2)C12CCCCC2 (configuration not stated) ?
Pf Dd2 growth: inactive

What do the screens show for `CC(=O)NCC(=O)N1Cc2ccccc2CC2(CCCN(C)C2)C1` (configuration not stated)?
Pf Dd2 growth: 5.4%

How did CN1CCC(Oc2ccc(C(N)=O)cn2)CC1 do in these assays?
Pf Dd2 growth: 43.8%

Results for CC(=O)N1CCN(c2cc(-c3noc([C@@H]4CCCN4Cc4ccccc4C)n3)ccn2)CC1 ?
Pf Dd2 growth: 12.6µM*

What do the screens show for `CC[C@H]1CN2CC[C@H]1C[C@@H]2CNC(=O)NC(C)C`?
Pf Dd2 growth: 10.1%[44.1 µM]

What do the screens show for `CC(C)CCN1CCC(N2CCN(S(=O)(=O)c3cc(F)cc(F)c3)CC2)C1=O` (configuration not stated)?
Pf Dd2 growth: -2.8%

How did O=C(Nc1cccc(O)c1)c1cc(-c2ccccc2F)no1 do in these assays?
Pf Dd2 growth: -13.0%

What do the screens show for `COc1ccc(S(=O)(=O)N2CCC3(CC2)CC(CC(=O)NC2CC2)CCO3)cc1` (configuration not stated)?
Pf Dd2 growth: 6.31µM*

How did Cc1cccc(C)c1-c1cc(C(=O)NC2CC2)c2cnn(C)c2n1 do in these assays?
Pf Dd2 growth: 0.9%

Results for O=C(C1CCCC1)N1CC2(CCCCN2C2COC2)Cc2ccccc21 (configuration not stated) ?
Pf Dd2 growth: 21.4%

Results for CC1(C)C[C@H](NC(=O)c2ccccc2)[C@@]2(CCC(=O)NCCN3CCOCC3)CC[C@](C)(O)C[C@@H]12 ?
Pf Dd2 growth: inactive

What do the screens show for `CC1=C(C(=O)Nc2ccc(C)cc2C)C(c2ccc[nH]2)n2ncnc2N1` (configuration not stated)?
Pf Dd2 growth: 28.5%

What do the screens show for `COc1ccc(C(=O)Nc2ccc(-c3nnc4n3CCCCC4)cc2)cc1OC`?
Pf Dd2 growth: -13.5%

What do the screens show for `CS(=O)(=O)N1CCC(C2CCN(C(=O)Cc3cccc(F)c3)C2)CC1` (configuration not stated)?
Pf Dd2 growth: -26.2%

What do the screens show for `CN(C)c1cc(N2CCCC(N)C2)ncn1` (configuration not stated)?
Pf Dd2 growth: -5.3%[5.79 µM]

How did C=CCNC(=O)N1CCC(O)(c2csc(CN3CC[C@@H](O)C3)n2)CC1 do in these assays?
Pf Dd2 growth: 4.3%[44.1 µM]

How did CCOc1ccccc1N1CCN(C(=O)c2ccc3c(c2)N(C)C2CCCCN2C3=O)CC1 (configuration not stated) do in these assays?
Pf Dd2 growth: 5.01µM*

Results for CCC(=O)Nc1ccc(-c2nnc3n2CCCC3)cc1 ?
Pf Dd2 growth: 21.0%

How did CCOc1ccc(S(=O)(=O)c2cn(CC)c3ccc(F)cc3c2=O)cc1 do in these assays?
Pf Dd2 growth: -1.8%

How did COc1ccc(S(=O)(=O)NC[C@H]2O[C@@H](CO)[C@@H](O)[C@H]2N2CCN(C)CC2)cc1 do in these assays?
Pf Dd2 growth: 3.9%

Results for CCCN(CC1CC1)C(=O)CCC1CCCN(S(=O)(=O)c2ccc(C)cc2)C1 (configuration not stated) ?
Pf Dd2 growth: -19.5%

What do the screens show for `COc1nccc(N2CCC(CC(=O)NCc3cccs3)CC2)n1`?
Pf Dd2 growth: inactive

How did Cc1ccc(-c2n[nH]c3c2C(c2cccs2)N(c2ccc(Cl)cc2)C3=O)cc1 (configuration not stated) do in these assays?
Pf Dd2 growth: 11.2µM*

How did O=C(c1ccccc1F)N1CCC2(CC1)N=C(c1ccccc1)NO2 do in these assays?
Pf Dd2 growth: inactive

What do the screens show for `Cc1noc2c(NCCCn3ccnc3)cc(-c3ccc(Cl)cc3)nc12`?
Pf Dd2 growth: 4.47µM*

Results for C[C@@H](NC(=O)C1CC1)c1onc(-c2ccc(Cl)cc2)c1C(=O)O ?
Pf Dd2 growth: -13.6%[44.1 µM]
